Bioassay records from PubChem BioAssay.
In the library only some 3.5% were active in any assay of this set; here they are far more common.
mHTT-CaM PPI inh: mutant huntingtin-calmodulin interaction inhibitors – biochemical, AlphaScreen, primary screen; P42858; AlphaScreen His-mHTT/GST-CaM binding, luminescence; inhibition, % at 15 µM; 190,000 compounds, 3.6% hits; AID 1671202, 2021;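 note: 0% = both proteins with DMSO and 100% = one protein alone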
Target sequence (P42858 whole entry, looked up, stated change not applied): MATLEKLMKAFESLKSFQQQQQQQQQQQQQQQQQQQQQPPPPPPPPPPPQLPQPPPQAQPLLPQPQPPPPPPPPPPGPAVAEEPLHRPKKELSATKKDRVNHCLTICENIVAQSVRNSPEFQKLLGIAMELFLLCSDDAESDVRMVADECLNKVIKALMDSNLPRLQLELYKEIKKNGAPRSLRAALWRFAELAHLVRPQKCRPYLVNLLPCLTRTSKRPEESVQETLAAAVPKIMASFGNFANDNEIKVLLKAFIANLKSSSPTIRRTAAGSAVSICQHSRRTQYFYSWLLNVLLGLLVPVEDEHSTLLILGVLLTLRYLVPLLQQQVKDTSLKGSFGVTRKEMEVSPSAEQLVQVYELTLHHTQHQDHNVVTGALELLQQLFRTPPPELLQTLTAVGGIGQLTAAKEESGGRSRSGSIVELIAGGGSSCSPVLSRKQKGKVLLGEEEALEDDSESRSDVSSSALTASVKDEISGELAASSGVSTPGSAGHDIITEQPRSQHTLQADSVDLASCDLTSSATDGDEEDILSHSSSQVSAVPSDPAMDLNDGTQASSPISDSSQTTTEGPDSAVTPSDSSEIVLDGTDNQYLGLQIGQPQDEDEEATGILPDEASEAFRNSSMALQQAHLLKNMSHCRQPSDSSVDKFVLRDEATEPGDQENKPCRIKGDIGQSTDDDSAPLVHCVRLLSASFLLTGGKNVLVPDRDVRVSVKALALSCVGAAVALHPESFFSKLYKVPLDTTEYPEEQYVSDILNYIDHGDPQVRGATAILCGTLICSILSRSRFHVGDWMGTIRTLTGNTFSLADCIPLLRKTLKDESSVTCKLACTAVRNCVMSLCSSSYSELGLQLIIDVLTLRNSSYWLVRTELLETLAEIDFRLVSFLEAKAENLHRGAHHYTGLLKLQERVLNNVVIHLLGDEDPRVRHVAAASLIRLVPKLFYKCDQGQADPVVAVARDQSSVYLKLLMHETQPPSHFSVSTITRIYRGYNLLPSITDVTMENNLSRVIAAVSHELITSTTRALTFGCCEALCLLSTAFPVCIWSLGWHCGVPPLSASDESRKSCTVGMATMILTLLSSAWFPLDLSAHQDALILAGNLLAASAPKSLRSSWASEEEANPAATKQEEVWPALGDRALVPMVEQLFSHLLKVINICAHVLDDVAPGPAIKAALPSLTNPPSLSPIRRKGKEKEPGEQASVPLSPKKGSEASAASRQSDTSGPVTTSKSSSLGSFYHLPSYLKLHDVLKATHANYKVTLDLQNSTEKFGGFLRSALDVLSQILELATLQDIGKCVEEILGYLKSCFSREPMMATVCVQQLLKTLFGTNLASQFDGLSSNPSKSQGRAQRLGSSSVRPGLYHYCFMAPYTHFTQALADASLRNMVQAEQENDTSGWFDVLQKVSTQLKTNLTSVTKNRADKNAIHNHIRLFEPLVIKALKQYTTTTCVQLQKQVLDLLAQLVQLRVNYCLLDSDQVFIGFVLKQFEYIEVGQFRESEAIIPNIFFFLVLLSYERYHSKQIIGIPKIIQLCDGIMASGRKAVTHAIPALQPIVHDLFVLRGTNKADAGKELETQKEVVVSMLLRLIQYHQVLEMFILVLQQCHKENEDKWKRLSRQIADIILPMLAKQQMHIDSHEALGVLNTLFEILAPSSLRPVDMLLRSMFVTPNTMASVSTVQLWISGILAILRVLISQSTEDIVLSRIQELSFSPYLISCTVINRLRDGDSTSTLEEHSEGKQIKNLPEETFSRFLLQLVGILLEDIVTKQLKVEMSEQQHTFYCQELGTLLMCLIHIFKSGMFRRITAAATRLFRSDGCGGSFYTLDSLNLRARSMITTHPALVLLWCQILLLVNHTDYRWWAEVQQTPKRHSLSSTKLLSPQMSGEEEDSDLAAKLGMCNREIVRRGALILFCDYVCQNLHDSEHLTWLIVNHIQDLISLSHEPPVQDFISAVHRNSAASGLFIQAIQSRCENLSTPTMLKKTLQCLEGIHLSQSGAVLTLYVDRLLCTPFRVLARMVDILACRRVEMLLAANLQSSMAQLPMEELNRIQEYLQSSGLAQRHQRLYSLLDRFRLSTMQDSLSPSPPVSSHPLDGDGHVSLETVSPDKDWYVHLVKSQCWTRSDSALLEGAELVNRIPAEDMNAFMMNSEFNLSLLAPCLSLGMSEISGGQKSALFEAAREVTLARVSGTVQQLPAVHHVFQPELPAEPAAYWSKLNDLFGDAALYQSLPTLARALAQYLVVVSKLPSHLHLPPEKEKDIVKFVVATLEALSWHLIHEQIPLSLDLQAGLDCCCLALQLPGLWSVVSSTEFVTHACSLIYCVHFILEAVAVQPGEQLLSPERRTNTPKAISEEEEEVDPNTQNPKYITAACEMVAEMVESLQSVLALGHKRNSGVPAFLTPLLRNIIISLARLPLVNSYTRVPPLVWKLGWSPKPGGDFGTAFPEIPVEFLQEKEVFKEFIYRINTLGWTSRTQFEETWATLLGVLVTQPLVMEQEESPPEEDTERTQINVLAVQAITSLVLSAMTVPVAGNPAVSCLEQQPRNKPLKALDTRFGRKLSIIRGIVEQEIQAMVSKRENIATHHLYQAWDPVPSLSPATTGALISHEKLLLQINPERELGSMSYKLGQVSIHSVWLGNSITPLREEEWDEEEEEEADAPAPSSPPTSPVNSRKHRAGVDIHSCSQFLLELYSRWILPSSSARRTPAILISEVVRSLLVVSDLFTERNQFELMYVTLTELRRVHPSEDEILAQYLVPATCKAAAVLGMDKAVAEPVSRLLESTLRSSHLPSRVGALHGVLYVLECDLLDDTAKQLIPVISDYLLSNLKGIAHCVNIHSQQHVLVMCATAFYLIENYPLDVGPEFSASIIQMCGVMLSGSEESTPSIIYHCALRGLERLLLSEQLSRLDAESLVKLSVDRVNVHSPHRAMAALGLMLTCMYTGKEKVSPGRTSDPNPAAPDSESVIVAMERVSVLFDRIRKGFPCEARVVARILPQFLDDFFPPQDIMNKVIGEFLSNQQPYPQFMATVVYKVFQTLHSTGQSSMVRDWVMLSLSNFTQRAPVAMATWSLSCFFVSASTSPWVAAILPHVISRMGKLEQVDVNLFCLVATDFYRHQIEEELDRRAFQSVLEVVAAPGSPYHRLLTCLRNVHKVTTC
Pf apPOL block: Pf-apPOL inhibitors, biochemical, fluorescence; Plasmodium falciparum apicoplast DNA polymerase (apPOL); Recombinant Pf-apPOL, molecular beacon fluorescence, 1.5 h; inhibition, % at 10 µM; 210,000 compounds, 0.25% hits; AID 1794808, 2022
Numbers without * were called inactive; nt = no result shown. Cut-off read from the data, not from the text of the source: active = inhibition above about 50%; inactive = the rest.

SMILES	mHTT-CaM PPI inh	Pf apPOL block
N=c1c(C(=O)NCc2cccnc2)cc2c(=O)n3ccccc3nc2n1Cc1ccco1	4	-8
COc1cccc(C(=O)N=c2sc(C)cn2CC(=O)N2CCCC2)c1	1	87*
CN(C)c1ccc(C(=O)Nc2nc(C(C)(C)C)cs2)cc1[N+](=O)[O-]	62*	-8
Cc1ccc(C2CC(C(F)(F)F)n3nc(C(=O)N4CCCC4)cc3N2)cc1 (stereo unspecified)	32	-5
CCC(C)c1ccc(NC(=O)COc2ccccc2OC)cc1 (stereo unspecified)	-57	-3
O=C(COc1ccccc1)Nc1cccc(-c2nc3ncccc3o2)c1	40	0
CCN(CC)c1cc(CNC(=O)Nc2cccc(Cl)c2)ccn1	4	0
O=C1NN(c2ccc(Cl)c(Cl)c2)C(=O)/C1=C/c1ccc(-c2ccccc2C(=O)O)o1	51*	-1
O=CNC1CCCc2c1[nH]c1ccc(OCc3ccccc3)cc21 (stereo unspecified)	53*	-2
CC1(C)CCN2CCC(C)(C)c3c(O)ccc1c32	71*	-4
CCN(C(=O)CCS(=O)(=O)c1cc(Br)cc2c1N(C(C)=O)CC2)c1ccccc1	3	0
COc1cc(C2Oc3ccccc3C=C2[N+](=O)[O-])ccc1OCc1ccccc1 (stereo unspecified)	37	-3
CC(=O)N1CCc2ccccc2C1C(=O)N1CCN(c2ccc(F)cc2)CC1 (stereo unspecified)	13	-2
O=C(CN1C(=O)/C(=C/c2ccccc2F)Sc2ccccc21)N1CCCCC1	-4	1
O=C(c1cccc(Cl)c1)N1CCc2nc(Cc3cccc(F)c3)[nH]c(=O)c2C1	8	6
CCn1c(=N)c(C(=O)NC(C)c2ccccc2)cc2c(=O)n3cccc(C)c3nc21 (stereo unspecified)	0	-6
COc1cc(C)nc(N(CC(=O)O)S(=O)(=O)c2ccc(C)cc2)n1	1	18
NC(=S)NN=Cc1ccccc1O	85*	39
CC(C)C[C@@H](COc1ccccc1)N1CCN(CCc2ccccc2)CCC1=O	84*	-10
O=C(Nc1cccc(C(F)(F)F)c1)Nc1cnn2c(C(F)(F)F)cc(C(F)(F)F)nc12	nt	5
Clc1ccc(N=Cc2ccc(Br)o2)cc1Cl	33	nt
COc1cc(Cl)cc(/C=C2\C(=O)NN(c3ccc(F)c(Cl)c3)C2=O)c1O	42	0
O=C1OC(c2ccccc2Cl)=N/C1=C\c1ccc(Cl)cc1	3	-7
CC(C)n1cc2cc(C(=O)N3CCN(Cc4ccc5c(c4)OCO5)CC3)sc2c1	65*	-10
c1ccc(CN2CCCC(c3nc(-c4cccnc4)n[nH]3)C2)nc1 (stereo unspecified)	99*	-23
SMILES	mHTT-CaM PPI inh	Pf apPOL block
Cc1ccccc1C1CC(=O)Nc2n[nH]c(-c3ccc(Cl)cc3)c21 (stereo unspecified)	13	0
O=C(NCc1csc(C2CCN(C(=O)CCc3ccccc3)CC2)n1)C1CC1	-5	-5
CCOC(=O)N1CCN(C(=O)c2cc(-c3ccco3)[nH]n2)CC1	-10	-6
c1cc2c(cc1CN1CCc3nc(Nc4ccc5c(c4)OCCO5)ncc3C1)OCCO2	71*	-1
Cc1ccc(C2CC(C(F)(F)F)n3ncc(C(=O)Nc4ccccc4C)c3N2)cc1 (stereo unspecified)	18	0
O=C(Cc1c(F)cccc1Cl)Nc1nnc(C2CC(=O)N(c3ccccc3)C2)o1 (stereo unspecified)	64*	4
COc1cccc(/C=C2\CCCC3=C2Nc2ncnn2C3c2cccc(OC)c2OC)c1OC (stereo unspecified)	50	7
CCn1c(=O)[nH]c2ccc(Br)cc2c1=O	5	7
CC(C)(C)N=C1Nc2ccccc2NC12CCCN(C(=O)Cc1cccs1)C2 (stereo unspecified)	64*	0
COc1cccc(CC(=O)N2CCCC2c2cc(C(C)C)on2)c1 (stereo unspecified)	-6	-1
COc1cccc(C(=O)Nc2c3c(nn2-c2ccc(C)cc2C)CSC3)c1OC	50*	-3
COc1cc2c(cc1OC)CN(Cc1ccc(Cl)c(Cl)c1)CC2	55*	-1
CC(C)(C)CC(=O)N1CC(C(=O)N2CCCC2)C(c2ccccc2)C1 (stereo unspecified)	4	3
NS(=O)(=O)c1ccc(Nc2nc(-c3cccnc3)cs2)cc1	21	-3
O=C1OC(c2ccccc2)=N/C1=C/c1ccc(OC(F)F)cc1	6	0
COc1ccc(C)cc1N1CCN(C(=O)c2cccc(F)c2)C(C)C1=O (stereo unspecified)	-3	-1
CC(C)=CCC1=C(O)C(O)(CC=C(C)C)C(=O)C(C(=O)CC(C)C)=C1O (stereo unspecified)	nt	-27
COc1ccc2nc(SC(=O)c3ccccc3Cl)nc(C)c2c1	99*	-7
COc1ccc(C(=O)NC(c2ccc([N+](=O)[O-])cc2)c2cc(Cl)c3cccnc3c2O)cc1 (stereo unspecified)	14	-12
NC(=NOC(=O)c1cccc(C(F)(F)F)c1)C1CSCCS1 (stereo unspecified)	nt	4
CC(C)(C)N=C1Nc2ccccc2NC12CCCN(C(=O)COc1ccccc1)C2 (stereo unspecified)	36	-5
C[C@H]1[C@@H]2C[C@H]([C@H]3CCCCN31)[C@H](OC(=O)NCc1ccc(Cl)cc1)C2	53*	-8
Fc1ccc(C2=NCCC(c3ccccc3)O2)cc1 (stereo unspecified)	51*	-10
Cc1ccc(-c2cc(=O)n(CC(=O)Nc3ccc(C)c(C)c3)[nH]2)cc1	10	2
CCOc1ccc(CN2CCc3nc(N4CCC(C)CC4)ncc3C2)cc1	27	-4
SMILES	mHTT-CaM PPI inh	Pf apPOL block
COc1ccc(Cl)cc1S(=O)(=O)N1CC2CC(NC(=O)c3ccccc3)C1C2 (stereo unspecified)	6	-2
COc1ccc(NC(=O)C2CCc3sc(C(=O)N4CCCCC4)cc3C2)c(OC)c1 (stereo unspecified)	57*	3
O=C(NC1CC1)c1ccc(-c2cccc(F)c2)nc1	-5	-2
COc1cccc(-c2nc(-c3ccc4ncn(C)c4c3)no2)c1	-8	-6
Cc1c([N+](=O)[O-])c([N+](=O)[O-])nn1CC(=O)Nc1ccccc1C(F)(F)F	3	0
Cc1nc(-c2ccncc2)nc2c1CCC(=O)N2CCN1CCCC1	28	56*
COc1ccc(CNc2nc(-c3ccccc3)nnc2C)cc1	56*	-5
Cc1nc(C)c(Cc2ccc(Cl)cc2)c(N2CCN(S(C)(=O)=O)CC2)n1	22	-3
CCOc1ccc(NC(=O)C2CC(=O)N(CCc3c[nH]c4ccc(Cl)cc34)C2)cc1 (stereo unspecified)	99*	2
COc1ccc(C(NC(=O)CCc2ccccc2)c2ccc3cccnc3c2O)cc1 (stereo unspecified)	100*	10
Cc1ccc(C(NC(=O)CC(C)C)c2ccc3cccnc3c2O)cc1 (stereo unspecified)	34	-2
O=C(Cc1nc(-c2cccnc2)n[nH]1)Nc1ccc(F)c(F)c1	2	-1
